The results in this text go back to PubChem BioAssay.

Usually inhibition stands for the drop in the measured response relative to a control, in per cent.

Where “and” joins values, the source holds several entries; their conditions need not be identical. Equal values may be shown once. A number with no mark means an inactive call. No rule for the calls is given here.

This assay deals with Botulinum neurotoxin type F light chain protease (Clostridium botulinum). Description: Clostridium botulinum type F light chain protease inhibitors, microsphere substrate cleavage, validation (AID 588459). The following applies: multiplex microsphere protease substrate cleavage assay, flow cytometry; at 10 µM; active compounds read high. (In flow cytometry, cells or beads pass a laser one at a time.)
Take `O=c1ccc2ccccc2o1`: the inhibition was -3%.
The figure for `CSc1ccc2c(c1)N(CCC1CCCCN1C)c1ccccc1S2` (stereo not drawn) is -0.1%.
Turning to `O=C(/C=C/c1ccc(F)cc1)N1CC[C@@]2(O)CCCC[C@H]2C1`, the inhibition is -2.9%.
Regarding `COc1ccccc1N=CC1=C(O)CC(c2ccccc2)CC1=O` (stereo not drawn), the inhibition was 0.8%.
The figure for `COc1cc(C(=O)CCN2CCC(c3ccccc3)C2)cc(OC)c1OC` (stereo not drawn) is 0.2%; for `COc1cc2c(cc1OC)C(c1ccccc1)=NCC2` it is 0.6%; for `COc1ccccc1C(=O)c1cc2ccc(O)cc2oc1=O` it is -0.4%.
The result for `O=C(O)C1Cc2ccccc2CN1S(=O)(=O)c1ccccc1` (stereo not drawn) reads 0.8%; that for `c1ccc(SSc2ccccc2)cc1`, 0.3%.
On to `Cc1ccc(N(CC2=NCCN2)c2cccc(O)c2)cc1`, for which the inhibition was -1.3% and 3.1% and -7.5%.
The result for `CCn1c(SCC(=O)c2ccccc2)nc2ccccc2c1=O` reads -3%.
With `CCCCNc1ccc(C(=O)OCCN(C)C)cc1`, the inhibition was 0.2%.
With `CCc1nc(N)nc(N)c1-c1ccc(Cl)cc1`, the inhibition is 0.4%.
The figure for `O=C(Cc1ccccc1)NNC(=O)Cc1ccccc1` is 0.3%; for `COc1ccc(-c2nc(NC(C)=O)sc2-c2ccc(OC)cc2)cc1` it is 3%; for `O=C(COc1ccc2ccc(=O)oc2c1)c1ccccc1` it is -5.2%.
Turning to `N#Cc1c2c(c(-c3ccccc3)[nH]c1=O)CCCC2`, the inhibition was -7.4%.
Consider `Cc1cccc2c(C(=O)O)cc(-c3cccnc3)nc12`, for which the inhibition was -2.3%.
